In assay [1] the target is Rap guanine nucleotide exchange factor 3 (Homo sapiens) (UniProt O95398). The assay is described as follows: Confirmatory qHTS for antagonist of cAMP-regulated guanine nucleotide exchange factor 3 (EPAC1) (AID 1645880). Further: nearly all actives have a fitted effect of over 55% in size. Further: potency means the concentration at half of the fitted maximal effect. Summed up:
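Released BODIPY-GDP fluoresces less than Rap1-bound BODIPY-GDP; the signal is followed at 480/540 nm at 5-min intervals over 30 min, after 5 min at room temperature. Reactions contain 100 nM EPAC1, 250 nM RAP1B-BODIPY-GDP and 50 uM GDP; results are normalized to ATA and DMSO.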
For orientation: qHTS replaces the single test concentration by a dilution series.

The target is the same in assay [2]. Put plainly: Confirmatory qHTS for agonist of cAMP-regulated guanine nucleotide exchange factor 3 (EPAC1) (AID 1645881). Further: nearly all actives have a fitted effect of over 75% in size. Further: potency means the concentration at half of the fitted maximal effect.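 On activation: EPAC1 catalysed release of BODIPY-GDP from Rap1B seen as fluorescence loss; 100% = effect of cAMP agonist control.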
Assay [3] concerns the target Rap guanine nucleotide exchange factor 4 (Homo sapiens) (UniProt Q8WZA2). Put plainly: Confirmatory qHTS for agonist of cAMP-regulated guanine nucleotide exchange factor 4 (EPAC2) (AID 1645884).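 Further: nucleotide exchange releases bodipy-GDP from Rap1 and this lowers its fluorescence; nearly all actives have a fitted effect of over 65% in size.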 Further: potency means the concentration at half of the fitted maximal effect. On activation: on the % scale 0 is the no-effect control and ±100 the full control effect.
For assay [4] the target is unchanged. The assay is described as follows: Confirmatory qHTS for antagonist of cAMP-regulated guanine nucleotide exchange factor 4 (EPAC2) (AID 1645885). Further: nearly all actives have a fitted effect of over 25% in size. Further: potency means the concentration at half of the fitted maximal effect. On activity change, negative = inhibition: on the % scale 0 is the no-effect control and ±100 the full control effect.
Assay [5] concerns the target Rap guanine nucleotide exchange factor 3 (Homo sapiens) (UniProt O95398). Put plainly: Counterscreen qHTS for antagonist of cAMP-regulated guanine nucleotide exchange factor 3 (EPAC1) (AID 1645888). Further: % of control where 0% means no effect. The gist of the method: (§1)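 Rap1B–BODIPY-GDP (250 nM) with 50 uM GDP; compounds pin-transferred to 9.74 nM–152 uM final (activator) or from 7.32 nM upwards (inhibitor). Fluorescence Ex/Em 480/540 nm read at 5 and 30 min, then after adding cAMP or buffer, at room temperature.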
(The purpose of a counterscreen is to sort out artefacts and off-target activity.)

For assay [6] the target is unchanged. Put plainly: Counterscreen qHTS for agonist of cAMP-regulated guanine nucleotide exchange factor 3 (EPAC1) (AID 1645889). Further: nearly all actives have a fitted effect of over 40% in size. Further: potency means the concentration at half of the fitted maximal effect. On activation: % of control where 0% means no effect. Summed up: as §1

Results filed as inconclusive are left out. Calls of active or inactive are those of the source. The call rests on the fitted dose curve; in most records, active means well fitted curve in the direction sought with a large enough effect; inconclusive means small, poorly fitted or top-dose-only effect, or another doubt; inactive means no such curve, though single readings can be large; an effect the other way counts as inactive or inconclusive.

The results in this text go back to PubChem BioAssay (NCATS).

Chain of Rap guanine nucleotide exchange factor 3 (Homo sapiens) (O95398 whole entry, looked up): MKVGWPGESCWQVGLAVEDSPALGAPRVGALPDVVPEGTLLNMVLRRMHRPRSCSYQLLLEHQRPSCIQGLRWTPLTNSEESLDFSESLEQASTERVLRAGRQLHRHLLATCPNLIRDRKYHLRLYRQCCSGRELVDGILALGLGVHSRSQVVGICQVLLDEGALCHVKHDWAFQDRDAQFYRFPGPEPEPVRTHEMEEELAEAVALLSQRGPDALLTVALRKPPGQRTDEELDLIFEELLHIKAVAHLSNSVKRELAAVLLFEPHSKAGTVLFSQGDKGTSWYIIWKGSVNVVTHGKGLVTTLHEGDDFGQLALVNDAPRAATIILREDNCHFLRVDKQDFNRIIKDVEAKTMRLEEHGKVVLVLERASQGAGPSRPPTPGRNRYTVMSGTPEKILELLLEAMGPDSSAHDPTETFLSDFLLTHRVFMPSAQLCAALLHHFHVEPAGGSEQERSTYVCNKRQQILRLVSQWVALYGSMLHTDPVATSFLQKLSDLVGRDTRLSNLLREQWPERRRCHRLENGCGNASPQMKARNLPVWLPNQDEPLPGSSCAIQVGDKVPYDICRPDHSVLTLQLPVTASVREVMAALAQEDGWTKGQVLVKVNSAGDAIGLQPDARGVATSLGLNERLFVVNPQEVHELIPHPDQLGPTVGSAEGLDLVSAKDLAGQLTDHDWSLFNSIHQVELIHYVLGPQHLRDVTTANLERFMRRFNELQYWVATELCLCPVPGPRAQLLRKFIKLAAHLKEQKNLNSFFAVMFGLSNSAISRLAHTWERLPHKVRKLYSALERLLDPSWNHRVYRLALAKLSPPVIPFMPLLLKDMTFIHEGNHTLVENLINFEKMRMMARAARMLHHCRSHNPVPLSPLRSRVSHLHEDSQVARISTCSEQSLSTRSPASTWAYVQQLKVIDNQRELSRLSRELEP
Chain of Rap guanine nucleotide exchange factor 4 (Homo sapiens) (Q8WZA2 whole entry, looked up): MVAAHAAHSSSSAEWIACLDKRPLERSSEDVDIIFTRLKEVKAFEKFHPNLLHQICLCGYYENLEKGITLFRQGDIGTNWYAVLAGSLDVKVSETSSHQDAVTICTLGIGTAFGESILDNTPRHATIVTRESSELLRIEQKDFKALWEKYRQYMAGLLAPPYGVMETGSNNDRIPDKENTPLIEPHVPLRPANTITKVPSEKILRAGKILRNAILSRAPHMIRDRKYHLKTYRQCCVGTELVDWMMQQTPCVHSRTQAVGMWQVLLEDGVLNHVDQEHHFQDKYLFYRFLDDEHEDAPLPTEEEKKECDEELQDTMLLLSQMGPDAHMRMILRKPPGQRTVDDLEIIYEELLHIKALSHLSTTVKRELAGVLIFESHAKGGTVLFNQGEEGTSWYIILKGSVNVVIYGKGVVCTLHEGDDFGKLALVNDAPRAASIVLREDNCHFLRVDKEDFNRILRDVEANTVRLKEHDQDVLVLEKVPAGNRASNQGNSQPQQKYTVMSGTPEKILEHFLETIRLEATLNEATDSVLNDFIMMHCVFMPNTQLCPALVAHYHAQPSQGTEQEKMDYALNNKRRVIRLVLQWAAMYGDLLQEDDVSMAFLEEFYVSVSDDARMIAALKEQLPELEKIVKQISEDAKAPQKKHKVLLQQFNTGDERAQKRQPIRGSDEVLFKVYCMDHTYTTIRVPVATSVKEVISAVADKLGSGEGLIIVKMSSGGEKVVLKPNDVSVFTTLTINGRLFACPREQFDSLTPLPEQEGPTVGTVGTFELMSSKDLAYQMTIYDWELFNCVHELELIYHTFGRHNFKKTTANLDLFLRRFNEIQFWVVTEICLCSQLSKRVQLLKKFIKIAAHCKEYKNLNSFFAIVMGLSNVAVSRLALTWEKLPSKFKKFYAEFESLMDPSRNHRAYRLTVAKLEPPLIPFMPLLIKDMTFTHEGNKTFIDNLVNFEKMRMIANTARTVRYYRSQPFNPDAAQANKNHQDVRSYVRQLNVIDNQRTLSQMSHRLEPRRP

Regarding `COc1ccc(-c2nnc(SCC(=O)c3ccco3)n2-c2ccccc2)cc1`, the Potency entry in assay [1], in assay [2] and in assay [4] was “inactive” throughout. The activation in assay [3] is 3.77% [at 17.1 µM, percent relative to cAMP agonist control] (inactive); in assay [6], 4.19% [at 30.8 µM] (inactive). Besides, the activity change, negative = inhibition in assay [5] was -13.6% [at 30.8 µM] (inactive).

`CCCCOc1ccccc1Cn1c(=O)sc2ccccc21`: the Potency entry in assay [1], in assay [2], in assay [3], in assay [5] and in assay [6] was “inactive” each time. For the same compound, the outcome in assay [4] is “inactive [at 12.7 µM]”.

Regarding `CCCC[C@@H]1CNC(=O)C(=O)N1CCc1cccc(F)c1`, the Potency entry in assay [1], in assay [2] and in assay [4] was “inactive” throughout. For the same compound, the activation in assay [3] is 9.22% [at 17.1 µM, percent relative to cAMP agonist control] (inactive); in assay [6], -0.443% [at 30.8 µM] (inactive). Moreover, the activity change, negative = inhibition in assay [5] was -3.55% [at 30.8 µM] (inactive).

With `COc1ccc(CNC(=O)c2cc(=O)c3cc(C)ccc3o2)cc1`, the Potency result in assay [1], in assay [2], in assay [3], in assay [4], in assay [5] and in assay [6] was “inactive” throughout.

For the compound `Cc1cccc(NC(=O)CN2C(=O)S/C(=C\c3ccc(O)c([N+](=O)[O-])c3)C2=O)c1`, the Potency in assay [1] is 23.9 µM (active). Besides, the Potency result in assay [2], in assay [3], in assay [4], in assay [5] and in assay [6] was “inactive” in each case.

With `COc1ccc(OC)c(/C=c2\sc3nc(-c4cccs4)nn3c2=O)c1`, the Potency result in assay [1], in assay [4], in assay [5] and in assay [6] was “inactive” throughout. Moreover, the values for the Potency in assay [2] and in assay [3] were 89.1 µM (active) and 100 µM (active), respectively.

Take `Cc1cc(C)c2c(CN3CCCCC3)cc(=O)oc2c1`: the Potency entry in assay [1], in assay [2], in assay [3], in assay [4], in assay [5] and in assay [6] was “inactive” in each case.

For `N#Cc1c(/N=C/c2ccco2)sc2c1CCC2`, the Potency result in assay [1], in assay [2] and in assay [4] was “inactive” throughout. Also, the activation in assay [3] is 2.45% [at 17.1 µM, percent relative to cAMP agonist control] (inactive); in assay [6] it was 7.28% [at 30.8 µM] (inactive). Besides, the activity change, negative = inhibition in assay [5] is 0.743% [at 30.8 µM] (inactive).

On to `Cn1c(COc2ccc(Cl)cc2)nc2ccccc2c1=O`, for which the Potency in assay [1] is 25.1 µM (active). Moreover, the Potency entry in assay [2] and in assay [4] was “inactive” each time. The activation in assay [3] was 4.13% [at 17.1 µM, percent relative to cAMP agonist control] (inactive); in assay [6], 5.9% [at 30.8 µM] (inactive). Further, the activity change, negative = inhibition in assay [5] is 1.04% [at 30.8 µM] (inactive).

As for `O=C(O)CCc1ccc(-c2ccccc2)n1-c1cccc(Br)c1`, the Potency entry in assay [1], in assay [2], in assay [3], in assay [5] and in assay [6] was “inactive” each time. For the same compound, the outcome in assay [4] was “inactive; activator; fitted 0.0054 uM [at 12.7 µM]”.

Turning to `COC(=O)c1cc2sc(Cl)cc2n1Cc1c(C)cc(C)cc1C`, the Potency entry in assay [1], in assay [2], in assay [3], in assay [4], in assay [5] and in assay [6] was “inactive” each time.

For the compound `Nc1c(-c2nc(-c3cccs3)no2)nnn1-c1cccc(Cl)c1`, the Potency result in assay [1], in assay [2], in assay [3], in assay [5] and in assay [6] was “inactive” in each case. Further, in assay [4], the outcome is “inactive [at 12.7 µM]”.

As for `O=C(c1ccccc1)c1nn(-c2ccccc2)c(=O)cc1-c1ccccc1`, the Potency entry in assay [1], in assay [2], in assay [3], in assay [4], in assay [5] and in assay [6] was “inactive” in each case.

For the compound `COc1ccc(S(=O)(=O)CC(=O)c2cc3cc(Br)ccc3oc2=O)cc1`, the Potency in assay [1] was 50.1 µM (active). In addition, the Potency result in assay [2] and in assay [4] was “inactive” in each case. Moreover, the activation was -4.99% [at 17.1 µM, percent relative to cAMP agonist control] (inactive) in assay [3] and 7.34% [at 30.8 µM] (inactive) in assay [6]. Besides, the activity change, negative = inhibition in assay [5] is -4.76% [at 30.8 µM] (inactive).

Consider `Fc1cccc(Cc2c(-c3ccccc3)nc3ccc(Cl)cn23)c1`, for which the Potency result in assay [1], in assay [2], in assay [3], in assay [4], in assay [5] and in assay [6] was “inactive” throughout.

For the compound `O=C1NC(=O)/C(=C/c2ccccn2)S1`, the Potency entry in assay [1], in assay [2], in assay [3], in assay [4], in assay [5] and in assay [6] was “inactive” throughout.

Take `O=C1c2ccccc2S(=O)(=O)c2cc(N3CCC4(CC3)OCCO4)ccc21`: the Potency entry in assay [1], in assay [2], in assay [3] and in assay [5] was “inactive” each time. In addition, the figures for the Potency in assay [4] and in assay [6] were 84.9 µM (active) and 14.1 µM (active), respectively.

Regarding `CC(C)CS(=O)(=O)C1=NN2C(=N)/C(=C\c3ccc(OC(=O)c4ccco4)cc3)C(=O)N=C2S1`, the Potency in assay [1] is 37.9 µM (active). Besides, the Potency entry in assay [2], in assay [3], in assay [4], in assay [5] and in assay [6] was “inactive” each time.

With `O=C1c2cccc3cccc(c23)N1Cc1ccc(F)cc1`, the Potency entry in assay [1], in assay [2] and in assay [4] was “inactive” each time. In addition, the activation in assay [3] was 1.12% [at 17.1 µM, percent relative to cAMP agonist control] (inactive); in assay [6] it was 4.85% [at 30.8 µM] (inactive). For the same compound, the activity change, negative = inhibition in assay [5] is -16.7% [at 30.8 µM] (inactive).

With `COc1cccc(C2c3[nH]c4ccccc4c3CCN2Cc2ncc[nH]2)c1` (stereo unspecified), the Potency entry in assay [1], in assay [2] and in assay [4] was “inactive” throughout. For the same compound, the activation in assay [3] was 1.64% [at 17.1 µM, percent relative to cAMP agonist control] (inactive); in assay [6], 15.1% [at 30.8 µM] (inactive). Moreover, in assay [5], the activity change, negative = inhibition is -8.75% [at 30.8 µM] (inactive).

Consider `CCN1/C(=C/c2ccc3cc(C)ccc3[n+]2CC)Sc2ccccc21`, for which, in assay [1], the Potency was 75.7 µM (active). The Potency entry in assay [2], in assay [3], in assay [4], in assay [5] and in assay [6] was “inactive” each time.
